High-throughput results deposited in PubChem by Broad Institute.
aSyn 5UTR act – Activators via SNCA 5'UTR binding, MLPCN; alpha-synuclein 5'UTR reporter, activators screen; activity score, % (tested at 7.5 µM), hits read low; actives 7.1% (n = 300,000); AID 1814, 2009; in the data active = activity score below about -60%
* marks the source's active call; other numbers are inactive results. Only a sample is shown.

SMILES	aSyn 5UTR act
Cc1oc(-c2ccc(-c3ccccc3)cc2)nc1CN1CCN(CC(=O)N(C)C)CC1	-143*
CC(C)(C)S(=O)(=O)c1cnc2c(-c3ccc(Cl)cc3)cnn2c1N	-78*
Nc1c(-c2ccc(Cl)cc2)cnn1-c1cccc([N+](=O)[O-])c1	-134*
CO/N=C/C(C#N)=C/c1ccc(OC)cc1	-81*
CCCCCCc1nnc(NC(=O)c2ccco2)s1	-67*
COc1cc(/C=c2\sc3n(c2=O)CCCN=3)ccc1O	-102*
CNC(=O)c1ccc(-c2ccc(Cl)c(Cl)c2)s1	-94*
COc1cc(/C=C/C(=O)NC(=O)c2ccccc2O)ccc1OC(C)=O	-161*
COc1cc(/C=N/N2CCOCC2)ccc1OCc1ccc(Cl)cc1	-66*
Cc1ccc(C(=O)NCC(=O)Nc2cc(C)ccn2)cc1	-66*
Cc1ccc2oc(C(=O)Nc3nonc3C)c(C)c2c1	-106*
COc1ccc(SC[C@H](CC(C)C)N2CCN(C)CCC2=O)cc1	-86*
O=C(CSc1nnc(NC2CCCCC2)s1)Nc1ccc2c(c1)C(=O)c1ccccc1C2=O	-121*
COc1ccc(-c2nn(-c3ccccc3)cc2C(=O)NC(=S)NNC(=O)c2ccncc2)cc1	73
Cc1ccn(C(=O)c2ccc(NC(=O)C3CCCCC3)cc2)n1	-70*
c1ccc(Oc2ccc(-c3ccn[nH]3)cc2)cc1	-79*
S=C(NN=C(C1CC1)C1CC1)Nc1ccccc1	-63*
O=C1/C(=C/N(C(=O)c2ccco2)c2ccc(Cl)cc2)Sc2ccccc21	-184*
CCOC(=O)C/C(C)=N/NC(=O)c1cccs1	-131*
COc1ccc(-c2ccc(-c3nnn(CC(C)=O)n3)cc2)cc1	-189*
C=CCn1cccc(C(=O)Nc2ccc(C)c(C)c2)c1=O	-124*
Cc1ccc(Nc2nc(-c3cccnc3)nc3ccccc23)cc1	-95*
O=c1[nH]c(-c2ccco2)nc2sc3c(c12)CCCC3	-125*
Cc1sc(NC(=O)c2ccc(F)cc2)c(CN2CCCCCC2)c1C	-174*
Clc1ccc(CSc2nncn2-c2ccc3c(c2)OCCO3)cc1	66
SMILES	aSyn 5UTR act
COc1ccc(-c2cn3cccnc3n2)cc1F	-108*
Cc1cc(C(=O)CN2CC(C)OC(C)C2)c(C)n1-c1ccccc1 (stereo unspecified)	-105*
CCc1ccc(C(=O)CCC2CCCCC2=O)cc1 (stereo unspecified)	-130*
O=C(Nc1ccc(F)cc1)Nc1ccccc1F	-180*
CN(C)c1ccc(/C=C2/SC(=O)N(CCN=C3NS(=O)(=O)c4ccccc43)C2=O)cc1	-66*
Cn1/c(=N\NC(=O)C2CCCCC2)sc2ccccc21	-141*
COc1ccc2[nH]c(-c3ccccc3)cc2c1	-139*
O=c1[nH]c2ccccc2nc1CCc1ccccc1	-90*
CCC(C)c1ccc(NC(=O)C2CC2)cc1 (stereo unspecified)	-73*
COc1ccc(/C=C2\SC(=O)N(CCC(=O)N(C)C3CCS(=O)(=O)C3)C2=O)cc1 (stereo unspecified)	-84*
Cc1ccc(Nc2nnc(SCC(=O)Nc3cccc(S(=O)(=O)N4CCCCC4)c3)s2)cc1	-119*
COc1ccc(-n2nc3c(N4CCC(C(=O)NCc5cccc(C)c5)CC4)nnc(C)c3c2C)cc1	70
O=C(Nc1ccc(Cl)cn1)c1ccc2nccnc2c1	-112*
Cc1ccc(-c2noc(CN3CCOCC3)n2)cc1	-87*
Cc1cccc(NC(=O)C(=O)NCC2CCCO2)c1 (stereo unspecified)	-92*
COc1ccc2cc(-c3ccccc3)ncc2c1	-65*
Cc1ccc(/C=N/NC(=O)c2ccc(Br)o2)s1	-111*
O=C(Nc1ccc(N2CCOCC2)c(Cl)c1)c1ccc(Br)o1	-253*
O=C(NC(=S)Nc1nc2ccccc2s1)c1cccs1	-136*
COc1ccc(NC(C)=O)cc1S(=O)(=O)Nc1ccccc1C(=O)NCCc1ccccc1	-128*
Cc1ccnc(NC(=O)c2sc3cc(Cl)ccc3c2Cl)c1	-140*
Cc1cccc(NC(=S)Nc2ccccn2)c1	-71*
CCC1(C)Cc2c(sc3nc(SC)n(Cc4ccccc4)c(=O)c23)CO1 (stereo unspecified)	-118*
Cc1cc2nc3ccc(=[N+](C)C)cc-3sc2cc1N	91
CC(=O)N1CCN(c2ccc(Nc3ncnc4c3oc3ccccc34)cc2)CC1	-81*
SMILES	aSyn 5UTR act
Cc1ccn2c(c1)nc(=S)n2C(=O)c1ccccc1	-100*
N#Cc1ccccc1NC(=O)COC(=O)c1ccc2c(c1)OCCO2	-130*
N#C/C(=C\Nc1ccc2c(c1)OCCO2)c1nc2ccccc2[nH]1	-65*
COc1ccc2c(c1)CC/C(=C\C=C\c1ccccc1)C2=O	-64*
Cc1cc(C(=O)Nc2ccc(N3CCOCC3)c(Cl)c2)c(C)o1	-180*
COc1cccc(NC(=O)c2sc3nc4n(c(=O)c3c2C)CCC4)c1	-113*
Cc1nc(-c2ccc(Cl)cc2)sc1C(=O)O	-101*
CCOc1ccc(CN(C(=O)c2cc3ccccc3oc2=O)C2CCS(=O)(=O)C2)cc1 (stereo unspecified)	-78*
Cc1ccccc1C(=O)Oc1ccc(-c2csnn2)cc1	-68*
Cc1ccc(NC(=O)Nc2nnc(-c3ccccc3)o2)cc1	-75*
Cc1ccnc(NC(=O)c2ccccc2NC(=O)c2ccc(Cl)cc2Cl)c1	69
CCOc1ccc(OCc2cccc(C(=O)Nc3ccc(CN4CCCCC4)cc3)c2)cc1	61
O=C(CC1CCCCC1)NCc1ccc(Cl)cc1	-69*
O=C(Nc1ccc(Cl)cc1)c1csc(-c2ccncc2)n1	-66*
COc1cccc(NC(=O)CSc2nnc(-c3ccc(C)cc3)o2)c1	-114*
Fc1ccc(-c2csc(-c3ccccn3)n2)cc1F	-112*
O=C(ONc1ccc(N=NC(=O)c2ccccc2O)cc1)c1ccccc1	-86*
Cc1cc(NC(=O)CC2CCCC2)ccc1Br	-123*
CCOC(=O)c1ccc(NC(=O)c2cc3c(s2)CCC3)cc1	-154*
Cn1cc(/C=C2/SC(=O)N(c3ccccc3)C2=O)c2ccccc21	-221*
CCOC(=O)c1c(C)oc2c1c(C(c1cccnc1)N1CCCCC1)c(O)c1ccccc12 (stereo unspecified)	-146*
CCCC(=O)Nc1ccc(NC(=O)c2ccccc2Cl)nc1	-76*
S=C(NCc1ccco1)Nc1ccc(Cl)cc1Cl	-108*
C=CCNC(=O)c1nc2ccccc2s1	-161*
FC(F)(F)c1ccc(N/N=C/c2cccnc2)nc1	-115*
SMILES	aSyn 5UTR act
CN(C)c1ccc(NC(=S)NC(=O)/C=C/c2ccc(Cl)cc2)cc1	-219*
N#CCCCC#Cc1ccc2c(c1)COc1c3ccccc3nn1-2	77
Cc1cccnc1NC(=O)c1ccc(OCc2c(C)noc2C)cc1	-81*
CSCc1ccc(C(=O)NCCSc2ccc(Br)cc2)cc1	-96*
CC(C)n1nnnc1SCC(=O)Nc1ccc2c(c1)OCCO2	-109*
Cc1ccc(NC(=O)c2ccccn2)c(Br)c1	-103*
CCCS/C(N)=N/N=C/c1ccccc1O	-198*
CCc1ccc(CN(C)C(=O)c2cc(COc3ccc(OC)cc3Cl)on2)nc1	-170*
Cc1ccc(OCc2ccc(C(=O)N3CCCC3)o2)cc1C	-82*
Cc1cccc(Nc2nc(-c3ccc(F)c(C)c3)cs2)n1	-249*
